The values below come from PMC7862700, “An all-to-all approach to the identification of sequence-specific readers for epigenetic DNA modifications on cytosine”.

Holding throughout (assay): DAPPL (digital affinity profiling via proximity ligation, sequencing); 10 mM Tris-HCl pH 7.5, 50 mM NaCl, 1 mM DTT, 4% glycerol, room temperature, 30 min; GST-TFs on glutathione beads, 16-mer random dsDNA library, 0.1% formaldehyde crosslink after washing; high values mean tight binding
Experiment [1] has as its target T1, FEV (Homo sapiens, UniProt Q99581 1-238).
T1 sequence: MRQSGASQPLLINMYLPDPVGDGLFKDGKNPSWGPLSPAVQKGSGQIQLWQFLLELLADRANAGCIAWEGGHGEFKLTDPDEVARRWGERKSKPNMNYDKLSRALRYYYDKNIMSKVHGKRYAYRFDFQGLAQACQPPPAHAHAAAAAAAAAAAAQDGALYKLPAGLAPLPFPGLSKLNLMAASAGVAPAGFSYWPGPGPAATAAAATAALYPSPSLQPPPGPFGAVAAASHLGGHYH
The conditions noted are these: protein: recombinant; tags: N-terminal GST; dsDNA, one strand shown. In short, it runs like this:
(§1)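 Yeast served to express human transcription factors as GST fusions, which were then captured on glutathione beads and labelled with DNA barcodes. Pooled with a tag-only sample, they were incubated with 200 nmole of a 16-mer random double-stranded DNA library for 30 min at room temperature in Tris/NaCl/DTT/glycerol buffer, washed, crosslinked with 0.1% formaldehyde, ligated by proximity, amplified by PCR and sequenced. Dividing each hexamer's read frequency for a factor by its frequency for the tag-only sample gives the binding signal.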

Experiment [2] has as its target ETV5 (Homo sapiens, UniProt P41161 1-510). The conditions noted are these: protein: recombinant; tags: N-terminal GST; dsDNA, one strand shown. In short, it runs like this: as §1
Experiment [3] addresses HSF1 (Homo sapiens, UniProt Q00613 1-529). As to conditions: protein: recombinant; tags: N-terminal GST; chain copies: 3; dsDNA, one strand shown. In short, it runs like this:
as §1

The target of experiment [4] is T2, SPIC (Homo sapiens, UniProt Q8N5J4 1-248).
T2 sequence: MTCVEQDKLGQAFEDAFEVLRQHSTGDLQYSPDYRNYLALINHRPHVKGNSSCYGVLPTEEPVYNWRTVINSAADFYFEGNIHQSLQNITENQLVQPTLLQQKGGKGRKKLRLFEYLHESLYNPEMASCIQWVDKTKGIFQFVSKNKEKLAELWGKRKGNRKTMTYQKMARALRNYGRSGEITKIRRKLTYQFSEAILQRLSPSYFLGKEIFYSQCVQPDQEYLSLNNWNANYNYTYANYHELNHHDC
As to conditions: protein: recombinant; tags: N-terminal GST; dsDNA, one strand shown. In short, it runs like this:
as §1

Experiment [5] addresses ELF4 (Homo sapiens, UniProt Q99607 1-663). As to conditions: protein: recombinant; tags: N-terminal GST; dsDNA, one strand shown. The method in brief:
as §1

In experiment [6] the target is T3, ELK4 (Homo sapiens, UniProt P28324-2 1-405).
T3 sequence: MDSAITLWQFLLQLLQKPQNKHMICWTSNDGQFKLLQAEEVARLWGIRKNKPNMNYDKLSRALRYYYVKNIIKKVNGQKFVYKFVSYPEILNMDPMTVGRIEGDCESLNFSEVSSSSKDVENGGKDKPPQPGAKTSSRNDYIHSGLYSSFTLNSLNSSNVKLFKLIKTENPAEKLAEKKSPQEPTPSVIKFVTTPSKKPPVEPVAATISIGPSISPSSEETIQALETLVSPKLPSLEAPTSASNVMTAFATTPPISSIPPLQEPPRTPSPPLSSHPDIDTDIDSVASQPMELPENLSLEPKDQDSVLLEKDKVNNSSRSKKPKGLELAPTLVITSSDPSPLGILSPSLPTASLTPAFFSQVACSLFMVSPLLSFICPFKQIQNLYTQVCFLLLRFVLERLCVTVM
As to conditions: protein: recombinant; tags: N-terminal GST; dsDNA, one strand shown. The method in brief:
as §1

Experiment [7] has as its target T4, ETV2 (Homo sapiens, UniProt O00321 1-342).
T4 sequence: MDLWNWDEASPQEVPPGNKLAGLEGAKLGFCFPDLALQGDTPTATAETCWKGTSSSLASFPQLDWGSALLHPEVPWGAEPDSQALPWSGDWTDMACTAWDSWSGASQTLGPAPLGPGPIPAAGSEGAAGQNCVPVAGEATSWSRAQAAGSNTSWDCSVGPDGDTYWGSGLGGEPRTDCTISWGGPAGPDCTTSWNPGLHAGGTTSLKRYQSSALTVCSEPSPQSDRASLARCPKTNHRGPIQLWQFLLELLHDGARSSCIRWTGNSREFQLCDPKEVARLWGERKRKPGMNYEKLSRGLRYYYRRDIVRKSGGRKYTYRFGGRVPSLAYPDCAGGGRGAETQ
The conditions noted are these: protein: recombinant; tags: N-terminal GST; dsDNA, one strand shown. In short, it runs like this: as §1

In experiment [8] the target is T5, ELF3 (Homo sapiens, UniProt P78545 1-371).
T5 sequence: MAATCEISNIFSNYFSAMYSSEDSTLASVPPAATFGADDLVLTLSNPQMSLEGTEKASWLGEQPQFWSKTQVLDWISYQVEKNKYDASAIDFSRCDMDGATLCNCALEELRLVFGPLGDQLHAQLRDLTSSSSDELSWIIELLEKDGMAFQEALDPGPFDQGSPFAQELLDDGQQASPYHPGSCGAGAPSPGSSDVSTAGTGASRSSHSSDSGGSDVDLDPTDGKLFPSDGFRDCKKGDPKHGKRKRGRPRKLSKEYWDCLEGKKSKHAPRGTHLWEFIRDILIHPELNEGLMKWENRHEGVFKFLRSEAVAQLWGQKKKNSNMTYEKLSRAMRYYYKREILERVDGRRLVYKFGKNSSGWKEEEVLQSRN
As to conditions: protein: recombinant; tags: N-terminal GST; dsDNA, one strand shown. The method in brief:
as §1

In experiment [9] the target is CRX (Homo sapiens, UniProt O43186 1-299). As to conditions: protein: recombinant; tags: N-terminal GST; dsDNA, one strand shown. In short, it runs like this:
as §1

The target of experiment [10] is ETV1 (Homo sapiens, UniProt P50549 1-477). The conditions noted are these: protein: recombinant; tags: N-terminal GST; dsDNA, one strand shown. The method in brief:
as §1

For experiment [11], the target named is T6, ERF (Homo sapiens, UniProt P50548 1-548).
T6 sequence: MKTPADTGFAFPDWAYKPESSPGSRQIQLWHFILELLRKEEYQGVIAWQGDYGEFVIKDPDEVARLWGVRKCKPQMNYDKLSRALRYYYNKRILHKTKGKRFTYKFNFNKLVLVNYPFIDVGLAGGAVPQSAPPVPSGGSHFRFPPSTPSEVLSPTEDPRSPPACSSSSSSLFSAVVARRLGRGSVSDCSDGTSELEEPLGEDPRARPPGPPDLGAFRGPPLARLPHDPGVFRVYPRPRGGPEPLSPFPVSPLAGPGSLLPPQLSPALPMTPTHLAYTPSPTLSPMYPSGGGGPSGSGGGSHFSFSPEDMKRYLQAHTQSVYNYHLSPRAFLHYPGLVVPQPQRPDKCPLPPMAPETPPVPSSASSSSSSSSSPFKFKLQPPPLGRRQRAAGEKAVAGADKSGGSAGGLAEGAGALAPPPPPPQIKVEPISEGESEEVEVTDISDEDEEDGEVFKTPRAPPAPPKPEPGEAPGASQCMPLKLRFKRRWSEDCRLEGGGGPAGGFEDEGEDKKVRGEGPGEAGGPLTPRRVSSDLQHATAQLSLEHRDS
The conditions noted are these: protein: recombinant; tags: N-terminal GST; dsDNA, one strand shown. The method in brief: as §1

Experiment [12] has as its target T7, ETV3L (Homo sapiens, UniProt Q6ZN32 1-361).
T7 sequence: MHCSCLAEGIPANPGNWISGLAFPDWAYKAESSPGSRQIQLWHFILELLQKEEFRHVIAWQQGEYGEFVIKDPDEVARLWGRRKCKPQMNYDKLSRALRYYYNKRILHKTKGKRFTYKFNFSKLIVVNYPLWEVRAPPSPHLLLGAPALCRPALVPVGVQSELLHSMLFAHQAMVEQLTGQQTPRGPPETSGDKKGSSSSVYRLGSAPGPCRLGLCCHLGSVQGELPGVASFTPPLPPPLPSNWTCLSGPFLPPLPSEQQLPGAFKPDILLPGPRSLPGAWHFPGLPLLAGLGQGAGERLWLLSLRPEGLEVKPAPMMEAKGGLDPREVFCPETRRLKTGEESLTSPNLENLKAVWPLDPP
The conditions noted are these: protein: recombinant; tags: N-terminal GST; dsDNA, one strand shown. The method in brief:
as §1

The target of experiment [13] is T8, ETS2 (Homo sapiens, UniProt P15036 1-469).
T8 sequence: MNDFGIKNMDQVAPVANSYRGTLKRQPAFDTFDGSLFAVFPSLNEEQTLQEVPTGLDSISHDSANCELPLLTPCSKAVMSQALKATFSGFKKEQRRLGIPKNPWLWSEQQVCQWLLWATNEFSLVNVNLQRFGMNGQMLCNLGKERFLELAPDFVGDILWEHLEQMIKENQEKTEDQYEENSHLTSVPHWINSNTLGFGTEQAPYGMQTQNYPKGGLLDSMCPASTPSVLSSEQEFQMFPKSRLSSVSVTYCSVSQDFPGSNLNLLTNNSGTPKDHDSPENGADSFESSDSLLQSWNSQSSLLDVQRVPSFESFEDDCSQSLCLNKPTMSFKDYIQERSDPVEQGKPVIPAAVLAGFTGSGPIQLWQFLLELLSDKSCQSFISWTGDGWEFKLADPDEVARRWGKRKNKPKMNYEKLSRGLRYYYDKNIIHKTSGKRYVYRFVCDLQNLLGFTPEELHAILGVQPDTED
The conditions noted are these: protein: recombinant; tags: N-terminal GST; dsDNA, one strand shown. In short, it runs like this: as §1

The target in experiment [14] is T9, SPDEF (Homo sapiens, UniProt O95238 1-335).
T9 sequence: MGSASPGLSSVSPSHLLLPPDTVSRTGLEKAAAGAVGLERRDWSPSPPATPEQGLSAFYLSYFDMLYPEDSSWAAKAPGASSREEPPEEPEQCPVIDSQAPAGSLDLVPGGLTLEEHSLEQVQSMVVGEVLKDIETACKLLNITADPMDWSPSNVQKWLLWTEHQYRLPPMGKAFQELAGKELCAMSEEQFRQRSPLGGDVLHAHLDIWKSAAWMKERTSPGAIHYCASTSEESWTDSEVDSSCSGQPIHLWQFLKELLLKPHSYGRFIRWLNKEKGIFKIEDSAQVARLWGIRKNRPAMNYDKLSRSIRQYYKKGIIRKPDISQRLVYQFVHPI
As to conditions: protein: recombinant; tags: N-terminal GST; dsDNA, one strand shown. In short, it runs like this: as §1

The target of experiment [15] is T10, ETV7 (Homo sapiens, UniProt Q9Y603 1-341).
T10 sequence: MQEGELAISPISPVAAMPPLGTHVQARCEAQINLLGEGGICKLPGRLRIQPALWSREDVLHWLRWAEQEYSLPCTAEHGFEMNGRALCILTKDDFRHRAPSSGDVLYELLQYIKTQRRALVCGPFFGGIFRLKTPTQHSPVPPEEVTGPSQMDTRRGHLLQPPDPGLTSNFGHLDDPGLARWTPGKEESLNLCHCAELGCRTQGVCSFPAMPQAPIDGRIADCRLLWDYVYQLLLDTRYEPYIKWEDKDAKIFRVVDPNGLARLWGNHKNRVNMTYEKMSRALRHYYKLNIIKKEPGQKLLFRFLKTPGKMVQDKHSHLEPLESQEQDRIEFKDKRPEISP
The conditions noted are these: protein: recombinant; tags: N-terminal GST; dsDNA, one strand shown. The method in brief:
as §1

Experiment [16] deals with T11, ELF5 (Homo sapiens, UniProt Q9UKW6-2 1-255).
T11 sequence: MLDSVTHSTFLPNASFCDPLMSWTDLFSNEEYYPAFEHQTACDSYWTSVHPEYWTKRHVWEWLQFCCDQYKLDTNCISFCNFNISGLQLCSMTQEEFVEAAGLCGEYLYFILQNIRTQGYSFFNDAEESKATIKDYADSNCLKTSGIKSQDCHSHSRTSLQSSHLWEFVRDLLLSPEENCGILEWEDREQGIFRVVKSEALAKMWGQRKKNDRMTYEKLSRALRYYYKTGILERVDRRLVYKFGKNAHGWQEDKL
As to conditions: protein: recombinant; tags: N-terminal GST; dsDNA, one strand shown. The method in brief:
as §1

In experiment [17] the target is T12, ETV3 (Homo sapiens, UniProt P41162-2 1-143).
T12 sequence: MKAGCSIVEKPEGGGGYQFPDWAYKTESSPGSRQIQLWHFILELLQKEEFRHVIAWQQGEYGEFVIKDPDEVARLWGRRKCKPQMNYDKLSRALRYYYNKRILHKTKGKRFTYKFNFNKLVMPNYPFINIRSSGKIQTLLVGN
As to conditions: protein: recombinant; tags: N-terminal GST; dsDNA, one strand shown. The method in brief:
as §1

The target of experiment [18] is ETV6 (Homo sapiens, UniProt P41212 1-452). As to conditions: protein: recombinant; tags: N-terminal GST; dsDNA, one strand shown. In short, it runs like this:
as §1

Chain of ELF4 (Q99607 whole entry): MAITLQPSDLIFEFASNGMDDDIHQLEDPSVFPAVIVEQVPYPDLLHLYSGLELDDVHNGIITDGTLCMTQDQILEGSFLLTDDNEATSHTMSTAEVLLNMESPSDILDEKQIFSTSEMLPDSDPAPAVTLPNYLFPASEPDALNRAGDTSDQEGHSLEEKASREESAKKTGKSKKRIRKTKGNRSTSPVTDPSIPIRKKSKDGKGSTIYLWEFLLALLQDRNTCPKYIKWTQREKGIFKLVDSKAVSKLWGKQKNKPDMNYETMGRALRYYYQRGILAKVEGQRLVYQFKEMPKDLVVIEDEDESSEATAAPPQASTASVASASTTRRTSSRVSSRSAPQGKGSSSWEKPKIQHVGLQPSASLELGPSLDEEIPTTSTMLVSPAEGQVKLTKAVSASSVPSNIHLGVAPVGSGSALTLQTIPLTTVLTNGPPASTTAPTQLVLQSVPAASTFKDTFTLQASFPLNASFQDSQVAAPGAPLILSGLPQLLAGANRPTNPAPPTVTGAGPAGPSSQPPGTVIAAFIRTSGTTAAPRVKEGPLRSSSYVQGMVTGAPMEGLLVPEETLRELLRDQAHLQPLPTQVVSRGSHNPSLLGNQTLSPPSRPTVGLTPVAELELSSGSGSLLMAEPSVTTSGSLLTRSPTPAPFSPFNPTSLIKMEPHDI
Chain of ETV5 (P41161 whole entry): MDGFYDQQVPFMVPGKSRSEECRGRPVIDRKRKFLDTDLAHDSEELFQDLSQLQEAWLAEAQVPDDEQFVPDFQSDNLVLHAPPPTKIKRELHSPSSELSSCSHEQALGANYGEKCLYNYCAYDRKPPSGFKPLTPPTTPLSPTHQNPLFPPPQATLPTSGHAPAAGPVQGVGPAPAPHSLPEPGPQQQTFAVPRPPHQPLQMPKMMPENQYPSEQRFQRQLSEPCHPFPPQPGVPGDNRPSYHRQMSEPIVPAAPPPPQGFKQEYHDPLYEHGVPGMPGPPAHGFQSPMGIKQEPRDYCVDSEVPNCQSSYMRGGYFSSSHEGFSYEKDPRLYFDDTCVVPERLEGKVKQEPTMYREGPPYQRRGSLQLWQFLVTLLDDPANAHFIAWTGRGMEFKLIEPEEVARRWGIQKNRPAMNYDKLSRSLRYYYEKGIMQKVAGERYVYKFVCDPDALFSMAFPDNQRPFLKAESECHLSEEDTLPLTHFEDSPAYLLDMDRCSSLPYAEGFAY
Chain of ETV1 (P50549 whole entry): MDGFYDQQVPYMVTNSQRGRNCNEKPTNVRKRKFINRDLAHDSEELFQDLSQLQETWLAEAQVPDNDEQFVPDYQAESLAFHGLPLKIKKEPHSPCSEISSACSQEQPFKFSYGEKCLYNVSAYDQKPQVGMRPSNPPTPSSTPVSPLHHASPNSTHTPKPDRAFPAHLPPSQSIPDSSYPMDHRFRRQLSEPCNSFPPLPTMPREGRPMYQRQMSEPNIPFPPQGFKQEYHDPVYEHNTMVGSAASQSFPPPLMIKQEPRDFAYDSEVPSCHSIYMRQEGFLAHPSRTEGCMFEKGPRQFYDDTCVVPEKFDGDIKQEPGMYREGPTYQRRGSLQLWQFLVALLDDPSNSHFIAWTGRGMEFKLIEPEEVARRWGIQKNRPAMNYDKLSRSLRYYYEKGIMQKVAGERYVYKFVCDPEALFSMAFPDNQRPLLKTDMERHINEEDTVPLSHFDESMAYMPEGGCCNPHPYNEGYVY
Chain of ETV6 (P41212 whole entry): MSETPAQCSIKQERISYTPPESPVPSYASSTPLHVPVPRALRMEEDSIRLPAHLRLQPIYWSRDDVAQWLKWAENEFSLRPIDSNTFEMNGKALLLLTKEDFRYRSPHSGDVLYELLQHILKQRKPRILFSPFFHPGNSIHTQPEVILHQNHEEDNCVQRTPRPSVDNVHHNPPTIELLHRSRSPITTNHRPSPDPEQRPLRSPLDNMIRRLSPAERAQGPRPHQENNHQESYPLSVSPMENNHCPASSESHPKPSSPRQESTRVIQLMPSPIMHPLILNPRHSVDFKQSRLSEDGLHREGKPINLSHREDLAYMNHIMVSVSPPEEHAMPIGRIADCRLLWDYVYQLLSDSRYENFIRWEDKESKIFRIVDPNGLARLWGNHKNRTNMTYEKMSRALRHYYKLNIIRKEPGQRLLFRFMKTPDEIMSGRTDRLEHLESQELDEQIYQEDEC
Chain of CRX (O43186 whole entry): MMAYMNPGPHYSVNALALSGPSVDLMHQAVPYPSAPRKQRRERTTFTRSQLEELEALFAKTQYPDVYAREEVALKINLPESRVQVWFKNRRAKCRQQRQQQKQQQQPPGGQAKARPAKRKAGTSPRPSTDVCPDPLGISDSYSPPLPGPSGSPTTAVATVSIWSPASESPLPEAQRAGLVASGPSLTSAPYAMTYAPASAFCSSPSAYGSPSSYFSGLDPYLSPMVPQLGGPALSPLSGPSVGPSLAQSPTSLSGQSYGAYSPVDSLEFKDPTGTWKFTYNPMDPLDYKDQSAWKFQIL
Chain of HSF1 (Q00613 whole entry): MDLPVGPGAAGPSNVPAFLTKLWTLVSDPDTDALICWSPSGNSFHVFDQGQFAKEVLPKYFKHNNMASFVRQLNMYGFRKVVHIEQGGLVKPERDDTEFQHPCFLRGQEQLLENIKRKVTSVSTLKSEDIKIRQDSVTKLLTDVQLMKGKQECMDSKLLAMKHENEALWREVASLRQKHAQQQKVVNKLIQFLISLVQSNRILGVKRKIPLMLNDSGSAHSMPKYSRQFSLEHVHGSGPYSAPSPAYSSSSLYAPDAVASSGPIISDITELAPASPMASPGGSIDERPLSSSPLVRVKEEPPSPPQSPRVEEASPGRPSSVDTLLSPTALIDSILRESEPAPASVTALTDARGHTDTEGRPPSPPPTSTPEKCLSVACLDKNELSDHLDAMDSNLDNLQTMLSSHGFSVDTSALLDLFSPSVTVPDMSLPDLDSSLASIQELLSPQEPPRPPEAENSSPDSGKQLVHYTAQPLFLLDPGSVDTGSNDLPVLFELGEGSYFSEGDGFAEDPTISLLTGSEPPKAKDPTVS

TCAAAC: the binding signal is 1.21 fold enrichment (6-mer frequency, TF over GST control) in experiment [1]; 1.17 fold enrichment (6-mer frequency, TF over GST control) in [2]; 1.03 fold enrichment (6-mer frequency, TF over GST control) in experiment [3]; 1.19 fold enrichment (6-mer frequency, TF over GST control) in experiment [4]; 1.21 fold enrichment (6-mer frequency, TF over GST control) in experiment [5]; 1.28 fold enrichment (6-mer frequency, TF over GST control) in [6]. Moreover, the binding signal was 1.3 fold enrichment (6-mer frequency, TF over GST control) in experiment [7]; 1.24 fold enrichment (6-mer frequency, TF over GST control) in experiment [8]; 1.14 fold enrichment (6-mer frequency, TF over GST control) in experiment [9]; 1.29 fold enrichment (6-mer frequency, TF over GST control) in experiment [10]; 1.18 fold enrichment (6-mer frequency, TF over GST control) in [11]; 1.09 fold enrichment (6-mer frequency, TF over GST control) in experiment [12]. Also, the binding signal in experiment [13] is 1.19 fold enrichment (6-mer frequency, TF over GST control); in [14] it was 1.15 fold enrichment (6-mer frequency, TF over GST control); in experiment [15], 1.11 fold enrichment (6-mer frequency, TF over GST control); in experiment [16], 1.12 fold enrichment (6-mer frequency, TF over GST control); in [17], 1.21 fold enrichment (6-mer frequency, TF over GST control); in experiment [18] it was 1.19 fold enrichment (6-mer frequency, TF over GST control).
